Source: the supplement of paper PMC10849652
The full data set covers some 7,900 targets. This sample favours those with a hit. About 0.6% of all pairs of compound and target were hits.

compound: CC[C@H](C)[C@@H](C(=O)N[C@@H]([C@@H](C)O)C(=O)N[C@@H](CC(C)C)C(=O)[C@]1(CO1)C)NC(=O)[C@H]([C@@H](C)CC)N(C)C(=O)C [epoxomicin]; test: log2 fold change, soluble protein after heating vs DMSO (PISA); higher = thermal stabilisation; K562 cells, 10 uM, 30 min; active = over 0.2 and 3.5 SD of the protein, either way, in both replicates (recomputed)
Procedure, shortened: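 K562 cells at 2×10^6 cells/mL were treated with 10 μM compound for 30 min. Aliquots were heated for 3 min across 48°C-58°C, pooled, and extracted in PBS with 0.5% NP-40 at 4°C; soluble protein was the supernatant after 21,000xg for 90 min. Soluble protein was quantified by TMTpro 16plex LC-MS/MS with channel sums equalised, and reported as log2 fold change in thermal stability against DMSO controls, with values from duplicates.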

Chain of UniProt O00217 (O00217 whole entry, looked up): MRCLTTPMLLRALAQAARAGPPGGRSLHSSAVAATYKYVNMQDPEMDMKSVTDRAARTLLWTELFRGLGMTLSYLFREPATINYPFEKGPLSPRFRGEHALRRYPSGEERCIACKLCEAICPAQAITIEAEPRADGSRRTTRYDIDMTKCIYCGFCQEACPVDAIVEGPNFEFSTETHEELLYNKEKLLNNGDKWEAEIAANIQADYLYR
Chain of UniProt O00567 (O00567 whole entry, looked up): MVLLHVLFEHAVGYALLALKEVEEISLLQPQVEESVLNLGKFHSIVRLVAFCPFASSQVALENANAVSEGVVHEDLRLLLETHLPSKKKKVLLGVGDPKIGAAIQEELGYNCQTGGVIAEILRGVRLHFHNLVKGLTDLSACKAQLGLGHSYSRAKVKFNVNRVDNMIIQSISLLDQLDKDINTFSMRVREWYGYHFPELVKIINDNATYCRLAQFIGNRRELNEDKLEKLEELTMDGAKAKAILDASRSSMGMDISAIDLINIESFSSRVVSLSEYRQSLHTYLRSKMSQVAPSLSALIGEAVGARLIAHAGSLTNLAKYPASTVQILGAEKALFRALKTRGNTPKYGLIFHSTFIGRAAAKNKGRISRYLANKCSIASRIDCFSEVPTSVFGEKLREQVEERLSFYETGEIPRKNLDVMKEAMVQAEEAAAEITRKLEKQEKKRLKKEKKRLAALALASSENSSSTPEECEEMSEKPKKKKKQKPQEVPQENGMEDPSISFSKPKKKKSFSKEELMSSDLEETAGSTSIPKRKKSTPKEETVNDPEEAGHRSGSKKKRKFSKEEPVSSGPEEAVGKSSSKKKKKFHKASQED
Chain of UniProt O75251 (O75251 whole entry, looked up): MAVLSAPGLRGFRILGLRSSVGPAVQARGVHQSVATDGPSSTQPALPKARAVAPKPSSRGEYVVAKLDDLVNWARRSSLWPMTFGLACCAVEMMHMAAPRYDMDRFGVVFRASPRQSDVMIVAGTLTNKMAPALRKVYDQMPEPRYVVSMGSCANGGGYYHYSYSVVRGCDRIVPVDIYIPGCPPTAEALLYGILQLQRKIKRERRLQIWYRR
Chain of UniProt Q9H8H0 (Q9H8H0 whole entry, looked up): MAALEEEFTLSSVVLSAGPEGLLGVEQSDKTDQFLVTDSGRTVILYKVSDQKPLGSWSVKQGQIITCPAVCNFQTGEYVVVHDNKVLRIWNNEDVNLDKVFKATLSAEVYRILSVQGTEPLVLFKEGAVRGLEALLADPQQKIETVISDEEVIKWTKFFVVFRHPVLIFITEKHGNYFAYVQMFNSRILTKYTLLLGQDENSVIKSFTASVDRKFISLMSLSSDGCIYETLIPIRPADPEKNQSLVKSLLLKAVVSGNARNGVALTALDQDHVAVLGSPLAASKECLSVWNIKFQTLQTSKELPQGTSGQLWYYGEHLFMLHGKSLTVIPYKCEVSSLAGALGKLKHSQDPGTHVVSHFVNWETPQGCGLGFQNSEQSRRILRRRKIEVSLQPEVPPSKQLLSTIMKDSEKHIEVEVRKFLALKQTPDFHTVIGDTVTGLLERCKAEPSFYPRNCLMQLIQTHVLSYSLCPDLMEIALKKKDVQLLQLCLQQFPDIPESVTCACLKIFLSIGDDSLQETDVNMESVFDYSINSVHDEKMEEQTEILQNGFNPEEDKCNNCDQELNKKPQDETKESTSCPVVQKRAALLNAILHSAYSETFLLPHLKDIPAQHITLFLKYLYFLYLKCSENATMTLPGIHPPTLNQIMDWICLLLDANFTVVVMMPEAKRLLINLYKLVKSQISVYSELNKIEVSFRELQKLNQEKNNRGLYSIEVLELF
Chain of UniProt Q12986 (Q12986 whole entry, looked up): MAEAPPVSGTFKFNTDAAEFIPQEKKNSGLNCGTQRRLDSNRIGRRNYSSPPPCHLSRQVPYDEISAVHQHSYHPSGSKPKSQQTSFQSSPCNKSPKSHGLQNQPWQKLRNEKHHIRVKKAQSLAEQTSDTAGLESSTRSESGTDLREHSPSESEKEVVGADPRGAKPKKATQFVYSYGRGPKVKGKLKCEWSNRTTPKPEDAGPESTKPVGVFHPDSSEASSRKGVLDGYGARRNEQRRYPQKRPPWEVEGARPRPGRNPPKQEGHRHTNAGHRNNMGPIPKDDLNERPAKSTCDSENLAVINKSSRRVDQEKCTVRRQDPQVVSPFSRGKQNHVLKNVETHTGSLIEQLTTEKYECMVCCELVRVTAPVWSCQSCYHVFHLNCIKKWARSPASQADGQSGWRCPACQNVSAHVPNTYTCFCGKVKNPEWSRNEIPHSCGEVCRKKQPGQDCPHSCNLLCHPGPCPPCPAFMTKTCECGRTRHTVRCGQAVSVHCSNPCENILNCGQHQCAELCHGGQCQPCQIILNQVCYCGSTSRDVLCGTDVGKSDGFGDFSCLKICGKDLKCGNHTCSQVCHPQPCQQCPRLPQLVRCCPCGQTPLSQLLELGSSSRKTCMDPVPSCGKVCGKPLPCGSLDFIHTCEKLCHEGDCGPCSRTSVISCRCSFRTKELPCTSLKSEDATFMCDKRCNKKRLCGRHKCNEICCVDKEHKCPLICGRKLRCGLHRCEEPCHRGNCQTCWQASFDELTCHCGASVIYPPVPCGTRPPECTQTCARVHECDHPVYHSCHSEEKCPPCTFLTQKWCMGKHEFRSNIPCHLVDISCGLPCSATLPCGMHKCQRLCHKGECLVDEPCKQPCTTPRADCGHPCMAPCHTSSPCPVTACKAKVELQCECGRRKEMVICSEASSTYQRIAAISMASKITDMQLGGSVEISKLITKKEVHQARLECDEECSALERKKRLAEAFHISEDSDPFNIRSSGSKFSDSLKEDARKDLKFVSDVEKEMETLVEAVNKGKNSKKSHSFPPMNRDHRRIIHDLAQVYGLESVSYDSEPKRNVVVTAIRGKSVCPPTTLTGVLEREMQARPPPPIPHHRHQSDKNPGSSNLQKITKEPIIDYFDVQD
Chain of UniProt P49914 (P49914 whole entry, looked up): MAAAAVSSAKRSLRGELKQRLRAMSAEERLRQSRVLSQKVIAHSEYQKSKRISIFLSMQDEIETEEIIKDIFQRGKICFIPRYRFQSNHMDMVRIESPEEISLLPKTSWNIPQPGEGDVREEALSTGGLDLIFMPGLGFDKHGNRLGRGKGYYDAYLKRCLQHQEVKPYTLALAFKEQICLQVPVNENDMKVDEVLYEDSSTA
Chain of UniProt Q8WV92 (Q8WV92 whole entry, looked up): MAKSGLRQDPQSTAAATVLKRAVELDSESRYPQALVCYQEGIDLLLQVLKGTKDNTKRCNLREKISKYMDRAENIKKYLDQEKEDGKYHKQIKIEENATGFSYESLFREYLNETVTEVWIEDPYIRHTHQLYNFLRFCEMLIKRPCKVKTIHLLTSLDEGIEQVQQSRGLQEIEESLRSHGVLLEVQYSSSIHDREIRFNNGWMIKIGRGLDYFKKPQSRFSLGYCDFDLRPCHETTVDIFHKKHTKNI
Chain of UniProt Q86WC4 (Q86WC4 whole entry, looked up): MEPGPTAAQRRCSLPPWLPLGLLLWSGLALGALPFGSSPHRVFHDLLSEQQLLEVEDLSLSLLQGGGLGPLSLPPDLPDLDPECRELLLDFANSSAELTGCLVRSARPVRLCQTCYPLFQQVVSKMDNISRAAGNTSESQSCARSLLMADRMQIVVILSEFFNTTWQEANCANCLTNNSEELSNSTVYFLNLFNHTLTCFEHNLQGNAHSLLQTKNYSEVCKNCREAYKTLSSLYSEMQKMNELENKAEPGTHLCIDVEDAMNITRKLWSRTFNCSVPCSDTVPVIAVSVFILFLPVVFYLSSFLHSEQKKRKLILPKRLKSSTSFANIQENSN
Chain of UniProt Q12968 (Q12968 whole entry, looked up): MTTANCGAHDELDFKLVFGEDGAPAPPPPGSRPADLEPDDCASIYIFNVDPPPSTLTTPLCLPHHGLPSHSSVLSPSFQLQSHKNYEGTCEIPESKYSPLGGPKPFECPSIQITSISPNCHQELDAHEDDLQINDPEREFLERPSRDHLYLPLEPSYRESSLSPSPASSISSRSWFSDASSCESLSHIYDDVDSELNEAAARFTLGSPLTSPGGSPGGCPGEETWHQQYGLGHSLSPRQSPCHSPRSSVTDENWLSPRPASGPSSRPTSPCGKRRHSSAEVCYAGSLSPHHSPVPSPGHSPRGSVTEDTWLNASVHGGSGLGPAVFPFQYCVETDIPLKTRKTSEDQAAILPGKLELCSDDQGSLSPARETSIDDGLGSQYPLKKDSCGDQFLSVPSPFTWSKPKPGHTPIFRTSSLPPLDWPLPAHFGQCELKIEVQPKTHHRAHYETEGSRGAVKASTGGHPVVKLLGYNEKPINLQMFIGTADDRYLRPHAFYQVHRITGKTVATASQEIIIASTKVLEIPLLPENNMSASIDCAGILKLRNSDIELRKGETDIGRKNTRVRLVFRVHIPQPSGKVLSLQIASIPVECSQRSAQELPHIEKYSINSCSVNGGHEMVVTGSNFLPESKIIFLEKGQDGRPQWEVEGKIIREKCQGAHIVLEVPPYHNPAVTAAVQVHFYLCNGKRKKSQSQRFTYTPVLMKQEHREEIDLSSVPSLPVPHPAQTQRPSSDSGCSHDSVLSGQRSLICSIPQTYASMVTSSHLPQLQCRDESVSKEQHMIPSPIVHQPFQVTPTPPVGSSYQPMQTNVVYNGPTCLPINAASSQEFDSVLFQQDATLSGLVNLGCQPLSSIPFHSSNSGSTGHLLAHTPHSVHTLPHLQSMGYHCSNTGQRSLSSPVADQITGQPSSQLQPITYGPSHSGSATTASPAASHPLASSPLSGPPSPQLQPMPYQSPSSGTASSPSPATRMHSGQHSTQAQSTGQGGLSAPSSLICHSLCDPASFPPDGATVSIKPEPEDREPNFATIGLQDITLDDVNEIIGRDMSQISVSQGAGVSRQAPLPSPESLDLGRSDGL
Chain of UniProt P00846 (P00846 whole entry, looked up): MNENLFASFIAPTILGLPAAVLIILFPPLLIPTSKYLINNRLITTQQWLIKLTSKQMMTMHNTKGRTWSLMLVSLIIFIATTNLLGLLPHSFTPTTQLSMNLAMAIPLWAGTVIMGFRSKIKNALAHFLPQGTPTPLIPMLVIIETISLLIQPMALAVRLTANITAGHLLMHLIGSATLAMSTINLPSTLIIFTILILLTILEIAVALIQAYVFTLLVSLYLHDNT

log2 fold change, inactive:
NELFB isoform 2 (UniProt Q8WX92) 0.072
MRPL50 (UniProt Q8N5N7) 0.094
MRPL46 (UniProt Q9H2W6) 0.015
NOP56 (UniProt O00567) -0.44
MTHFS (UniProt P49914) 0.11
MKNK1 (UniProt Q9BUB5) 0.018
NMNAT1 (UniProt Q9HAN9) -0.168
MT-ATP6 (UniProt P00846) 0.105
NFATC3 (UniProt Q12968) -0.046
NELFA (UniProt Q9H3P2) 0.053
OSTM1 (UniProt Q86WC4) 0.107
NDUFS8 (UniProt O00217) 0.039
MITD1 (UniProt Q8WV92) 0.147
NFX1 (UniProt Q12986) -0.144
NBN (UniProt O60934) 0.073
NDUFS7 (UniProt O75251) -0.007
NA, A0A096LPI6 -0.017
NSMCE2 (UniProt Q96MF7) -0.089
NIPSNAP2 (UniProt O75323) 0.07
MRPS10 (UniProt P82664) -0.022
NNT (UniProt Q13423) 0.023
NEU1 (UniProt Q99519) 0.113
NOL11 (UniProt Q9H8H0) -0.015
MRPS25 (UniProt P82663) -0.126
